# “And” between values parts separate entries of the source, which are not always exact repeats. Identical values can stand only once. Out of some 34,000 compounds screened, about 290 (0.85%) showed an effect of 50% or more. Shown is part of a subset that was picked to be rich in strong results.
# Test system: Plasmodium falciparum
# Assay: Plasmodium falciparum sporozoite viability assay
# Type: functional, organism-based
# Parameters: scale not given: in the data most compounds retested in dose-response had high values
Compound,Percent Effect (10 mM as filed; unlikely as a test dose),Percent Effect [%]
CN(C)C(=O)CN1CCCCC1c1nc(N)ncc1-c1ccc(Cl)cc1 (configuration not stated),,-1.537
COCCN(C)c1ccc(NCc2cscn2)nc1,95.11% and 93.26%,
NCCO[C@H]1C[C@@H](O)C12CCN(C(=O)CCOc1ccccc1)CC2,3.322% and 1.71%,
Cc1cc(C(=O)O)cc(S(=O)(=O)Nc2ccc3c(c2)OCCO3)c1C,24.31% and 12.71% and 29.08%,
CCn1cnnc1C1CCN(C(=O)CCCOc2ccccc2)CC1,42.92% and 40.5% and 58.13%,
Fc1cnc(N2C[C@@H]3C[C@@H](c4nc(C5CC5)cs4)O[C@@H]3C2)nc1.O=C(O)C(F)(F)F,,-20.62
O=C(NC1CCCCC1)NC1CCCc2c1cnn2CCO (configuration not stated),-11.63% and -7.35% and -4.902%,
CN1CCN(Cc2ccc(-c3ccc(-c4ccn[nH]4)cc3)nc2)CC1,56.12% and 32.6%,
CN1CCC(CCc2ccnc(NC(=O)c3ccccn3)c2)CC1,67.18% and 85.05% and 49.69%,
CC(C)(C)c1cn2nc(N3CCOC(Cn4cncn4)C3)sc2n1 (configuration not stated),,8.052
Cc1nc(C(NC(=O)c2cc(C(C)C)[nH]n2)c2ccccc2)n[nH]1 (configuration not stated),,1.665
CO[C@H]1C[C@@H](O)C12CCN(C(=O)NCc1ccco1)CC2,,8.391
c1cc2c(cc1CN(Cc1nc(C3CC3)no1)C1CCCC1)OCO2,12.71% and 9.481% and -1.226%,
CCOc1ccc(CC(=O)N2CCCC(n3nc(C)nc3C)C2)cc1 (configuration not stated),,-2.342
Cc1nc(C)c(COc2ccc(S(=O)(=O)N(C)C)cc2)s1,5.36% and 0% and 2.114%,
Oc1nnc(-c2cccs2)c2sc(N3CCCC3)nc12,-6.906% and -7.819%,
CN(C)c1ccc(NC(=O)N2CCCCCC2c2ccncc2)cn1 (configuration not stated),-8.99% and -20.34% and -20.82%,
Cn1nccc1CNC(=O)CCn1nc(C(F)(F)F)c(Cl)c1C1CC1,,10.43
c1cncc(-c2noc(CN3CCc4cncnc4C3)n2)c1,,1.959
CC(C)c1ncc2c(n1)CN(Cc1nc(-c3ccsc3)no1)CC2,,18.76
Cc1cnn(CC2CCCN2C(=O)c2c(C)noc2C(C)C)c1 (configuration not stated),,2.244
Cc1cc(-c2cc(F)ccc2C(=O)O)nc(C2CCCCN2C(C)C)n1 (configuration not stated),,4.863
CN(C)C(=O)CCNC(=O)Nc1sc2ccccc2c1Cl,44.04% and 58.57% and 53.39%,
c1ccc(-c2noc(CCCN3CCCC3Cn3cncn3)n2)cc1 (configuration not stated),40.22% and 41.76% and 47.25%,

Compound,Percent Effect (10 mM as filed; unlikely as a test dose),Percent Effect [%]
C[C@H](NS(C)(=O)=O)C(=O)NCc1cc(-c2ccco2)n(CC(F)(F)F)n1,,3.472
CCOCC1c2c(cnn2C)CCN1C(=O)c1cc(C)on1.O=C(O)C(F)(F)F (configuration not stated),,15.94
CCN1CC[C@@]2(C(=O)N3CCOCC3)CCN(C(=O)C(C)C)CC[C@@H]12.O=C(O)C(F)(F)F,,20.75
FC(F)(F)Oc1ccc(-c2noc([C@@H]3Cc4nc[nH]c4CN3)n2)cc1,93.02% and 93.75%,
COC(=O)c1sc(NCc2ccc(N3CCC(O)CC3)c(F)c2)nc1Cl,-24.87% and -16.11% and -1.959%,
COc1ccc(C(=O)N(C)Cc2c(C)noc2C)cn1,,8.528
Cn1cnc2c1CCN(CCOc1ccc(C#N)cc1)C2,,2.022
COc1cccc(CN2CCCCCC2c2cccc(C)c2)c1O (configuration not stated),44.13% and 43.49% and 59.81%,
Cc1nc(C)n(CC2CCCN2Cc2nc(-c3ccco3)no2)n1 (configuration not stated),-0.3641% and 0.04429% and -1.23%,
CC(C)(C)n1ncc2c1CCCC2NCc1cccc2c1OCCO2 (configuration not stated),39.28% and 33.56% and 65.68%,
Cc1nc2ccccc2nc1CN1CCc2c(nc(C3CC3)n2C)C1,-9.933% and -2.839%,
CN1CCCC1c1ccnc(-c2ccccc2)n1 (configuration not stated),,8.44
Cl.Fc1ccccc1OCCc1cc(C2CNCCO2)n[nH]1 (configuration not stated),,-0.03121
Cc1cc(C)n(CC2CCCN2C(=O)CCc2ccncc2)n1 (configuration not stated),,1.423
Cc1cc2nc(SCC(=O)N3CCCCC3)n(C)c(=O)c2[nH]1,,16.8
CN(Cc1noc(C2CC2)n1)C1CCN(Cc2ccccc2C#N)C1 (configuration not stated),,5.942
Cn1cc(CCNC(=O)CCc2ccc3c(c2)OCO3)cn1,,0.08354
Cn1cc(-c2cnc(N3CCOCC3)nc2)cc1C(=O)N1CCOCC1,-17.52% and -24.5% and -14.42%,
Cc1cccc(NC(=O)[C@@H]2CCCN2Cc2ccc(C#N)cc2F)n1,,-15.69
Cc1nc(COc2ccc(OC3CCCCNC3=O)cc2)oc1C (configuration not stated),96.35% and 88.4%,
Cc1n[nH]c(C2CN(C(=O)c3cc4c(s3)CCC4)CCO2)n1 (configuration not stated),-3.516% and -12.52% and -10.81%,
COc1cc(CCC(=O)NC(C)C(=O)O)ccc1OCC(F)(F)F (configuration not stated),,-11.4
Cc1ncc2c(n1)CN(Cc1nnc(-c3occc3C)o1)CC2,65.26% and 48.37% and 69.52%,

# Reference: ChEMBL document CHEMBL3988442, “University of Dundee, Small-Polar-MMV Screening Library” (2021)
